According to PubChem BioAssay (EPA / NIEHS):
Results filed as inconclusive are left out. Calls of active or inactive are those of the source. The calls were made as follows: active = hit-call score of the fitted dose curve at least 0.9, where 1 is the maximum; inconclusive = response in the unintended direction; inactive = score below 0.9.

Each molecule was assayed against rat Thyrotropin Releasing Hormone Receptor (TRH), Trhr (gene 25570) (UniProt Q01717) (assay: NVS_GPCR_rTRH: NovaScreen (NVS) G Protein-Coupled Receptor Assay for rat Thyrotropin Releasing Hormone Receptor (TRH) (AID 2283329);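 also: hit means lower bound tracer signal versus DMSO baseline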).
rat Thyrotropin Releasing Hormone Receptor (TRH), Trhr (gene 25570), sequence (Q01717 whole entry, looked up): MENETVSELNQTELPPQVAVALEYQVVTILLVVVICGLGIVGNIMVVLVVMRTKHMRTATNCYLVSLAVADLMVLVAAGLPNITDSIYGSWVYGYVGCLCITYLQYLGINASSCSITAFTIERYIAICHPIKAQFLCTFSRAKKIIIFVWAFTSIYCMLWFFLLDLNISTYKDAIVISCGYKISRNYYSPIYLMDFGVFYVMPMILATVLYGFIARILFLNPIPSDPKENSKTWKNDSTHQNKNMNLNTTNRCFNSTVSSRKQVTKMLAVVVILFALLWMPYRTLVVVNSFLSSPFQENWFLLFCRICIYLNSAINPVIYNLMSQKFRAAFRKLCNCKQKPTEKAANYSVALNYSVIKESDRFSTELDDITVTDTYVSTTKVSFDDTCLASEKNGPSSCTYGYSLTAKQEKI
Method in brief: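 Rat forebrain membrane prep, radioligand displacement, filter scintillation readout at 4 h. Single conc 25 uM, duplicate; actives retested as concentration series. DMSO = negative control/baseline.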
Sc1ccccc1 was tested, and the outcome was “inactive”. CCNc1nc(NC(C)C)nc(SC)n1 was tested, and the outcome was “inactive”. In the case of OCC(O)CO, the outcome is reported as “inactive”.

The molecules below were run against human Peripheral-type Benzodiazepine Receptor (PBR), TSPO (gene 706) (UniProt P30536) (assay: NVS_MP_hPBR: NovaScreen (NVS) Membrane Protein Assay for human Peripheral-type Benzodiazepine Receptor (PBR) (AID 2283331);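 also: hits reduce radioligand binding relative to DMSO baseline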).
human Peripheral-type Benzodiazepine Receptor (PBR), TSPO (gene 706), sequence (P30536 whole entry, looked up): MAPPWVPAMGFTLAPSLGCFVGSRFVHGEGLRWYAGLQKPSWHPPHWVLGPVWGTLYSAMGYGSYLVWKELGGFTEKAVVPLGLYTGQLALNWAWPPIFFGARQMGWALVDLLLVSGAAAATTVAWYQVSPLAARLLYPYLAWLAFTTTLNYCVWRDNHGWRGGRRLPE
Method in brief: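 Scintillation counts of filter-bound radioligand served as read-out after 1 h chemical dosing of human colonic membrane preparations. Activity was scored as signal loss against DMSO; initial duplicates at 25 uM, confirmatory concentration series afterward.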
Cc1ccccc1CO[C@@H]1C[C@@]2(C(C)C)CC[C@]1(C)O2 was tested, and the AC50 was 8.27 µM (active). Cc1ccc(O)c(C)c1 was tested, and the outcome was “inactive”. With Cc1cc(O)ccc1Cl the AC50 was 2.64 µM (active). In the case of CO/C=C(/C(=O)OC)c1ccccc1COc1cccc(C(F)(F)F)n1, the AC50 is reported as 4.21 µM (active).

What follows are molecules tested against rat Peripheral-type Benzodiazepine Receptor (PBR), Tspo (gene 24230) (UniProt P16257) (assay: NVS_MP_rPBR: NovaScreen (NVS) Membrane Protein Assay for rat Peripheral-type Benzodiazepine Receptor (PBR) (AID 2283335)).
rat Peripheral-type Benzodiazepine Receptor (PBR), Tspo (gene 24230), sequence (P16257 whole entry, looked up): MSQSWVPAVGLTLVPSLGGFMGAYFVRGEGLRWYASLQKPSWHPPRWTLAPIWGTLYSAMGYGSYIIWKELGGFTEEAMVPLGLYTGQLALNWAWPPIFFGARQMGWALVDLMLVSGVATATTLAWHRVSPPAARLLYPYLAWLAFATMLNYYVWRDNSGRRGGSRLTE
Method in brief: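 Radioligand displacement, rat kidney membrane prep, 1 h exposure, filter-based scintillation read; DMSO baseline, loss-of-signal scored. Primary screen at 25 uM in duplicate, actives followed up in concentration series.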
In the case of CC(C)(O)C(=O)Nc1ccc([N+](=O)[O-])c(C(F)(F)F)c1, the outcome is reported as “inactive”. For CCOC(=O)C(O)(c1ccc(Cl)cc1)c1ccc(Cl)cc1, the AC50 was 10 µM (active). In the case of Cc1ccccc1CO[C@@H]1C[C@@]2(C(C)C)CC[C@]1(C)O2, the outcome is reported as “inactive”. For Cc1cc(-c2ccc(N)c(C)c2)ccc1N, the AC50 was 13.7 µM (active). For Cc1ccc(O)c(C)c1, the outcome was “inactive”. In the case of OCC(O)CO, the outcome is reported as “inactive”. CO/C=C(/C(=O)OC)c1ccccc1COc1cccc(C(F)(F)F)n1 was tested, and the AC50 was 0.189 µM (active).

Each molecule was assayed against bovine Gamma-Aminobutyric Acid Type A Receptor Agonist (GABAR Agonist), GABRA1 (gene 780973) (UniProt P08219) (assay: NVS_LGIC_bGABAR_Agonist: NovaScreen (NVS) Ligand-Gated Ion Channel Assay for bovine Gamma-Aminobutyric Acid Type A Receptor Agonist (GABAR Agonist) (AID 2283338)).
bovine Gamma-Aminobutyric Acid Type A Receptor Agonist (GABAR Agonist), GABRA1 (gene 780973), sequence (P08219 whole entry, looked up): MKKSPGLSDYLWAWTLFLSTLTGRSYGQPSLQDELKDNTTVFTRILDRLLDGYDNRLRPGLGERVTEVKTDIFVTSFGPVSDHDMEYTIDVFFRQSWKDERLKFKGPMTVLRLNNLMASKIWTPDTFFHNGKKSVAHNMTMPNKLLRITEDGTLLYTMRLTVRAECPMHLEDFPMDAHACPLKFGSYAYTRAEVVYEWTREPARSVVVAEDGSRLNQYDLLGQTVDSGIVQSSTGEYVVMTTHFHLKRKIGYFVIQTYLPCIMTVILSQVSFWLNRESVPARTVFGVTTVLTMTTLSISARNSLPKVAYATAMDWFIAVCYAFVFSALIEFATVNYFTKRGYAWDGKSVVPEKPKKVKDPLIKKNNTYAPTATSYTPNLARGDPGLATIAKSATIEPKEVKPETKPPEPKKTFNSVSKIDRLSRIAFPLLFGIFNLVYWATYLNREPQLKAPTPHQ
Method in brief: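 Radioligand binding to bovine cerebellar membranes in agonist format, read by filter-based scintillation counting after 1 h. Primary screen in duplicate at 25 uM, with actives followed in concentration series. Gain of signal versus DMSO.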
In the case of CC#Cc1cc(C)nc(Nc2ccccc2)n1, the outcome is reported as “inactive”. With O=C(O)C(F)(F)C(F)(F)C(F)(F)C(F)(F)C(F)(F)C(F)(F)C(F)(F)C(F)(F)C(F)(F)F the outcome was “inactive”. c1cc2ccc3cccc4ccc(c1)c2c34 was tested, and the outcome was “inactive”. For CCC(C)c1cc([N+](=O)[O-])cc([N+](=O)[O-])c1O (centres undefined), the outcome was “inactive”. In the case of NS(=O)(=O)C(F)(F)C(F)(F)C(F)(F)C(F)(F)C(F)(F)C(F)(F)C(F)(F)C(F)(F)F, the outcome is reported as “inactive”.
